Source: PubChem BioAssay (NCI)
This is part of a sample that, as a whole, favours compounds with a hit. Of some 79,000 tested, about 15% had one in any assay. Active and inactive are the calls of the source. No stated cut-off is given here; in the data, active means growth inhibition above about 70%; inactive means the rest. Where a SMILES comes first, the peptide text is derived from it. [ ]: non-standard residue; d: D form. The star is where a group is joined. ξ: configuration not given here. ξF = NC(Cc1ccccc1)C(=O)O; Cbz = O=C(OCc1ccccc1)*; Aib = CC(C)(N)C(=O)O; NHNH2 = NN*

Columns and labels:
[1] = NCI Yeast Anticancer Drug Screen. Data for the rad50 strain (AID 155);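 further: 0% = growth of vehicle-only cultures of the same strain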; details: S. cerevisiae rad50 strain growth inhibition; at 50.0 µM; hits give high values
In short: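 Yeast carrying a defined DNA repair defect were exposed to test compounds, and growth was compared with vehicle-treated controls to give percent inhibition.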

[2] = NCI Yeast Anticancer Drug Screen. Data for the mec2-1 strain (AID 157); details: S. cerevisiae mec2-1 strain, at 50.0 µM, hits give high values
In short: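 Test agents were screened against the mec2-1 yeast strain, with defined DNA repair or cell cycle alteration. Growth was scored as inhibition against vehicle-only controls.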

[3] = NCI Yeast Anticancer Drug Screen. Data for the sgs1 mgt1 strain (AID 161);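 further: 0% = growth of cultures given vehicle only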; details: S. cerevisiae sgs1 mgt1 strain, at 50.0 µM, hits give high values
In short: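 Mutant yeast exposed to compound; growth scored against vehicle-only wells.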

[4] = NCI Yeast Anticancer Drug Screen. Data for the cln2 rad14 strain (AID 165);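 further: 0% = growth equal to vehicle treated cultures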; details: S. cerevisiae cln2 rad14 strain, at 50.0 µM, hits give high values
In short: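 Growth of compound-exposed yeast (cln2 rad14 genotype) measured and expressed as inhibition relative to vehicle.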

[5] = NCI Yeast Anticancer Drug Screen. Data for the bub3 strain (AID 167); details: S. cerevisiae bub3 mutant strain, at 50.0 µM, hits give high values
In short: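 Compounds were applied to a genetically altered yeast strain carrying a cell-cycle control defect. Growth inhibition was scored against vehicle-treated controls.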

[6] = NCI Yeast Anticancer Drug Screen. Data for the mlh1 rad18 strain (AID 175); details: S. cerevisiae mlh1 rad18 strain growth inhibition; at 50.0 µM; hits give high values
In short: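 In this whole-cell yeast screen, a strain with altered DNA damage repair is challenged with compound, and its growth is measured against matched vehicle-treated controls.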

Measured: growth inhibition

CCC(=O)c1ccc(OC(=O)Nc2ccc(Cl)cc2[N+](=O)[O-])cc1
inactive: [1] 2.25% | [2] 42.8% | [3] 38.5% | [4] -0.75% | [5] 26.2% | [6] -124%

O/N=C/c1ccc(O)c(O)c1
inactive: [1] 16.4% | [2] -7.35% | [3] -4.05% | [4] -0.7% | [5] 10.8% | [6] 4.75%

CCN(CC)C(=O)CCC(=O)O
inactive: [1] 0.4% | [2] -13.3% | [3] -14.7% | [4] 3.3% | [5] 0.55% | [6] 24.7%

CCN(CC)Cc1cc(C(C)(C)CC)cc(-c2ccccc2)c1O
inactive: [1] -11.2% | [2] -33.6% | [3] -12.6% | [4] -24.9% | [5] 8.5% | [6] -4.1%

OCc1ccc(CO)o1
inactive: [1] 17.8% | [2] 15.7% | [3] -16.4% | [4] -1.55% | [5] 24.1% | [6] 5.4%

Cc1cccc(CN(C)C)c1C=C(c1ccccc1)c1ccccc1
inactive: [1] 11.9% | [2] -1% | [3] 10.6% | [4] -0.05% | [5] 8.7% | [6] 33%

CCOC(=O)C(C(=O)OCC)=C(N)C(Cl)(Cl)Cl
inactive: [1] 0.2% | [2] -1.6% | [3] -9.9% | [4] 14.8% | [5] 11.7% | [6] -1.9%

CCCNC(=O)Nc1ccc(OC)cc1Cl
inactive: [1] -12.1% | [2] -9.45% | [3] -1.65% | [4] -59.3% | [5] -6.3% | [6] -15.6%

CC(C)CCCC(C)C1CCC2(C)C3=C(CCC12C)C1(C)CCC(O)C(C)(C)C1CC3=O (configuration not stated)
inactive: [1] -0.35% | [2] -0.5% | [3] -18.6% | [4] 1.85% | [5] 2.1% | [6] -5.45%

O=C1C=C(N2CCCC2)CC1
inactive: [1] 18.2% | [2] 3.1% | [3] -0.2% | [4] -43% | [5] -17.1% | [6] 6.25%

COc1ccc(C(O)c2cc(C(F)(F)F)cc(C(F)(F)F)c2)cc1OC (configuration not stated)
inactive: [1] 9.2% | [2] -11.6% | [3] 11.2% | [4] 8.2% | [5] 22.9% | [6] 14.3%

CN(C(=O)C12C3C4C1C1C2C3C41C(=O)N(C)C(C)(C)C)C(C)(C)C (configuration not stated)
inactive: [1] 13.9% | [2] 11.5% | [3] -7.4% | [4] 9.45% | [5] 23.4% | [6] -2.4%

O=C1NC(=S)S/C1=C\c1ccc2c(c1)OCO2
inactive: [1] -22.1% | [2] -21.3% | [3] -4.8% | [4] -2% | [5] -8.05% | [6] -7.55%

CCOC(=O)NC(Nc1cccc(C(F)(F)F)c1)(C(F)(F)F)C(F)(F)F
inactive: [1] 1.45% | [2] -10.3% | [3] -38.5% | [4] 7.7% | [5] -15.6% | [6] -3.3%

CC(C)(NC(=O)OCc1ccccc1)C(=O)NC(Cc1ccccc1)C(=O)NN (configuration not stated) (Cbz-[Aib]-[ξF]-NHNH2)
inactive: [1] 0.55% | [2] 7.35% | [3] 7% | [4] 20.9% | [5] 15.4% | [6] -20.1%

CCOC(=O)CSc1ncnc2nc[nH]c12
inactive: [1] 31.2% | [2] -9.35% | [3] -6% | [4] 6.25% | [5] 17% | [6] 9.75%

O=C(O)C=C(CBr)CBr
inactive: [1] 11.5% | [2] -3% | [3] -1.25% | [4] -24.1% | [5] 14.1% | [6] 9.05%

C=CCCC(=O)CC(=O)OCC
inactive: [1] -25.1% | [2] -22.7% | [3] -10.7% | [4] 10.3% | [5] -8% | [6] 6.15%

O=C(O)Cc1cc(I)c(Oc2ccc(O)cc2)c(I)c1
inactive: [1] -5% | [2] -29.4% | [3] 6.05% | [4] 15.2% | [5] -9.5% | [6] 3.9%

O=C(CCc1ccc(O)c(O)c1)NCCc1cc(OCc2ccccc2)cc(OCc2ccccc2)c1
active: [1] 83.9% | [2] 88.4% | [3] 83.2% | [4] 87.5% | [5] 82.2% | [6] 73.1%

NNC(=S)NNc1ccccc1
inactive: [1] 12.2% | [2] 42.4% | [3] 56.1% | [4] -2.65% | [5] 20.4% | [6] 42.7%

Cn1c(=O)c2c(nc(CN3CCOCC3)n2C)n(C)c1=O
inactive: [1] -1.35% | [2] -11.2% | [3] 3.55% | [4] -25.4% | [5] 3.6% | [6] 7.2%

CC1=CC(OC2CCCCO2)CC(C)(C)C1 (configuration not stated)
inactive: [1] -5.2% | [2] -3% | [3] -11% | [4] -16.4% | [5] 0.05% | [6] -5.15%

CCCC(=O)OC1=CC(=O)c2ccccc2C1=O
inactive: [1] 22.9% | [2] 16.6% | [3] 29.1% | [4] 26.5% | [5] -10.2% | [6] 6.3%

CCCCCCCC(=O)NS(=O)(=O)c1ccccc1
inactive: [1] 31.7% | [2] 20.7% | [3] 27.8% | [4] 52.2% | [5] 37.2% | [6] 39.8%

CC(NC(=O)c1ccccc1)C1CCCCC1 (configuration not stated)
inactive: [1] -5.2% | [2] -1.85% | [3] -1.4% | [4] -49.8% | [5] -12.7% | [6] 0.75%

O/N=C\c1cc2ccccc2c[n+]1Cc1ccc2ccccc2c1Br
inactive: [1] 9.25% | [2] 32.1% | [3] 44.6% | [4] 48% | [5] 2.9% | [6] 38.8%

COC(=O)/C(C#N)=C/c1ccco1
inactive: [1] -34% | [2] 6.65% | [3] -14.2% | [4] 2.5% | [5] -2.05% | [6] -21.6%

[Cl][Pd][Cl].[NH-]CC1(C[NH-])CCCCC1
inactive: [1] 3.5% | [2] -1.1% | [3] 3.75% | [4] -64.2% | [5] 7.7% | [6] 5.95%

OC(CBr)c1cc(-c2ccc(Cl)cc2)nc2c(-c3ccccc3)cccc12 (configuration not stated)
inactive: [1] -3% | [2] 3.85% | [3] -4.05% | [4] -25.4% | [5] 2.35% | [6] 28.7%

CC(C)(C)OC(=O)N1CCCC1C(=O)NCCNc1ccc(NCCNC(=O)C2CCCN2C(=O)OC(C)(C)C)c2c1C(=O)c1ccccc1C2=O (configuration not stated)
inactive: [1] 13.8% | [2] 13.4% | [3] 21.4% | [4] 52.4% | [5] 2.35% | [6] -25%

CC(C)(C)OC(=O)NC(CC(N)=O)C(=O)O (configuration not stated)
inactive: [1] 23.1% | [2] -6% | [3] 8.9% | [4] -33.5% | [5] -6.45% | [6] 10.7%

CCN(CC)CCOC(=O)c1ccc(NC(=O)OCCC(C)(C)CCOC(=O)Nc2ccc(C(=O)OCCN(CC)CC)cc2)cc1
inactive: [1] 6.85% | [2] -18.4% | [3] -9.25% | [4] -23.6% | [5] 8.25% | [6] 16.2%

COC1OC(CCl)C(Cl)C(OC)C1OC (configuration not stated)
inactive: [1] -9.1% | [2] -1.1% | [3] 5.6% | [4] -1.5% | [5] -2.5% | [6] 14.4%

O=C(O)c1cccc2c1CCCC2
inactive: [1] -2.7% | [2] 7.35% | [3] -21.6% | [4] 0.05% | [5] -11.6% | [6] 8.05%

CN(N)c1cc(=O)n(C)c(=O)n1C
inactive: [1] -1.35% | [2] -1.2% | [3] -10.7% | [4] -45.1% | [5] -3.05% | [6] 15.6%

COC(=O)[C@]1(C)CCC[C@@]2(C)[C@H]1CC=C1C=C(C(C)C)CC[C@@H]12
inactive: [1] 50% | [2] 1.15% | [3] 22.8% | [4] 4.6% | [5] -1.95% | [6] 24.4%

CCOC(=O)OCCOCCOC(=O)OCC
inactive: [1] -2.25% | [2] -14.2% | [3] -30.8% | [4] 19.2% | [5] -2.65% | [6] 25.8%

CC1(C)C2CCC(I)(C2)C1I (configuration not stated)
inactive: [1] 10.9% | [2] 0.45% | [3] -17.3% | [4] -15.8% | [5] 1.55% | [6] 10.3%

Cc1cccc2c(CC(N)C(=O)O)c[nH]c12 (configuration not stated)
inactive: [1] 3.25% | [2] -19.9% | [3] -18.9% | [4] -23.4% | [5] -16.6% | [6] -3.35%

CC(CN(C)C)/C(=N\Nc1ccccc1)c1ccccc1 (configuration not stated)
inactive: [1] 16.5% | [2] 10% | [3] 29.2% | [4] 1.1% | [5] -7.85% | [6] 35.4%

CCCCCCCCCCCCCCCCc1c(C(=O)OC)nc(NN)[nH]c1=O
inactive: [1] -6.3% | [2] 5.2% | [3] -26.5% | [4] -2.85% | [5] 2.1% | [6] -12.8%
